S1P4 antag: blocks the human S1P4 receptor. AID 1510. inhibition, % at 4.98 µM. hit rate 0.26% among 220,000. S1P4-expressing cells, antagonist mode, reporter read-out; in the data active = inhibition above about 29%
Target sequence (O95977 whole entry, looked up): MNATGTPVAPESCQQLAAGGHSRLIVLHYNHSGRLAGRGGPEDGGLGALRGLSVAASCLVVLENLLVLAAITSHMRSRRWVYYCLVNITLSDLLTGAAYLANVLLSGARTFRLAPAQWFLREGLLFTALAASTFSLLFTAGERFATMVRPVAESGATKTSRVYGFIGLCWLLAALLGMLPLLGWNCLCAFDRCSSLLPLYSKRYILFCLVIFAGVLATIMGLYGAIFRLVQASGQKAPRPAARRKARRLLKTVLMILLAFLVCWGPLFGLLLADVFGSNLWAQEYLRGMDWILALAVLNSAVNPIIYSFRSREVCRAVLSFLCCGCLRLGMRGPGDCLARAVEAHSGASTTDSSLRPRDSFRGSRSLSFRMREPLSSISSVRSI
Hsp70 act: Hsp70 transcriptional activation, primary screen | HeLa Hsp70 promoter luciferase reporter, luminescence; scaled: vehicle 0, proteasome-inhibitor control 100% | AID 1203 | hit rate 0.04% among 200,000 | activation, % at 10 µM;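 active = activation above the mean across all tested compounds plus 3 SD, cutoff set per campaign, cut at about 5.5% in these data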
S1P4 agonist: agonists of human S1P4 receptor | activation, % at 4.98 µM | AID 1509 | S1P4-expressing cell line, agonist reporter assay | hit rate 0.35% among 220,000; in the data active = activation above about 11%
CHOP inh: blocks CHOP induction under ER stress; hit rate 3.8% among 220,000; AID 2732; CHO-K1 CHOP-promoter luciferase, tunicamycin-induced, 15-18 h; inhibition, % at 10 µM;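 active = compounds that reduced the stress-induced luciferase reporter signal by more than about 70% of percent inhibition, limit read from the data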
A number is an active result; ! = not confirmed by another sample. In the library only some 4.2% were active in any assay of this set; here they are far more common.

What do the screens show for `O=C(Nc1cccc([N+](=O)[O-])c1)Nc1cccc([N+](=O)[O-])c1`?
S1P4 antag: inactive; Hsp70 act: inactive; S1P4 agonist: inactive; CHOP inh: 84.2

How did COC(=O)c1c(-c2cccs2)csc1NC(=O)CN1CCOCC1 do in these assays?
S1P4 antag: inactive; Hsp70 act: inactive; S1P4 agonist: inactive; CHOP inh: 73.9

How did CCN1C(=O)/C(=C/N2CCc3ccccc3C2)SC1=S do in these assays?
S1P4 antag: inactive; S1P4 agonist: inactive; CHOP inh: inactive

Results for Cc1cc(N/N=C/c2ccccc2O)nc(-c2ccccc2O)n1 ?
S1P4 antag: inactive; Hsp70 act: inactive; S1P4 agonist: inactive; CHOP inh: 74.6

What do the screens show for `CCc1ccc(S(=O)(=O)/N=C2\C=CC(=O)c3ccccc32)cc1`?
S1P4 antag: inactive; Hsp70 act: inactive; S1P4 agonist: inactive; CHOP inh: inactive

Results for O=C(Nc1ccc(Cl)cc1)Nc1cc([N+](=O)[O-])ccc1F ?
S1P4 antag: inactive; Hsp70 act: inactive; S1P4 agonist: inactive; CHOP inh: 70.7

Results for C=CCN=C1NN=C(c2cc(C)n(CCOC)c2C)CS1 ?
S1P4 antag: inactive; Hsp70 act: inactive; S1P4 agonist: inactive; CHOP inh: 79.9

Results for Cc1cccc(N=C2NN=C(c3ccc4c(c3)OCCO4)CS2)c1 ?
S1P4 antag: inactive; Hsp70 act: inactive; S1P4 agonist: inactive; CHOP inh: inactive

What do the screens show for `COc1ccc(Cl)cc1NC(=O)CSc1nnc(COc2ccccc2)n1C`?
S1P4 antag: inactive; Hsp70 act: inactive; S1P4 agonist: inactive; CHOP inh: 79.9

What do the screens show for `O=C1C2=C(SCCS2)C(=O)N1c1ccccc1`?
S1P4 antag: inactive; Hsp70 act: inactive; S1P4 agonist: inactive; CHOP inh: inactive

How did COCCN1CCn2c(nc3cc(NC(=O)c4cccs4)ccc32)C1 do in these assays?
S1P4 antag: inactive; Hsp70 act: inactive; S1P4 agonist: inactive; CHOP inh: inactive

Results for COc1ccc(CC(=O)OCC(=O)NC(=O)NC23CC4CC(CC(C4)C2)C3)cc1 ?
S1P4 antag: inactive; Hsp70 act: inactive; S1P4 agonist: inactive; CHOP inh: 96

Results for CC(=O)OCC(=O)N1N=C(c2ccc3ccccc3c2)CC1c1ccccc1 (stereo unspecified) ?
S1P4 antag: inactive; Hsp70 act: inactive; S1P4 agonist: inactive; CHOP inh: inactive

Results for O=C(NC(=S)NCc1ccccc1)C1CCCCC1 ?
S1P4 antag: inactive; Hsp70 act: inactive; S1P4 agonist: inactive; CHOP inh: 88.9

Results for C=CCn1c(SCc2nc3cc(C(=O)OC)ccc3c(=O)[nH]2)nc2sc(CC)cc2c1=O ?
S1P4 antag: inactive; Hsp70 act: inactive; S1P4 agonist: inactive; CHOP inh: 72.0

Results for CCOC(=O)Cc1cnc(NC(=O)NC(C(=O)OCC)(c2ccccc2)C(F)(F)F)s1 (stereo unspecified) ?
S1P4 antag: inactive; Hsp70 act: inactive; S1P4 agonist: inactive; CHOP inh: 84.8

How did Clc1ccc(-n2ncc3c(N4CCCCCC4)ncnc32)cc1 do in these assays?
S1P4 antag: inactive; Hsp70 act: inactive; S1P4 agonist: inactive; CHOP inh: 83.9

What do the screens show for `COc1ccc(-n2ncc3c(N4CCCCC4)ncnc32)cc1`?
S1P4 antag: inactive; Hsp70 act: inactive; S1P4 agonist: inactive; CHOP inh: 89.1

How did O=C1/C(=N\S(=O)(=O)c2cccs2)C([n+]2ccccc2)=C([O-])c2ccccc21 do in these assays?
S1P4 antag: inactive; S1P4 agonist: inactive; CHOP inh: inactive

What do the screens show for `Cc1cc(Cl)ccc1OC(C)C(=O)Nc1ccccc1N1CCOCC1` (stereo unspecified)?
S1P4 antag: inactive; Hsp70 act: inactive; S1P4 agonist: inactive; CHOP inh: 74

How did O=c1c2ccccc2nc(-c2ccccc2Cl)n1O do in these assays?
S1P4 antag: inactive; Hsp70 act: inactive; S1P4 agonist: inactive; CHOP inh: inactive

How did O=S(=O)(c1ccc2nc(SCc3ccc(Cl)cc3)[nH]c2c1)N1CCOCC1 do in these assays?
S1P4 antag: inactive; Hsp70 act: inactive; S1P4 agonist: inactive; CHOP inh: inactive

What do the screens show for `CC(C(=O)N1CCN(c2ccc(Cl)cc2)CC1)c1ncc(C(F)(F)F)cc1Cl` (stereo unspecified)?
S1P4 antag: inactive; Hsp70 act: inactive; S1P4 agonist: inactive; CHOP inh: 71.0

How did CCN(CC(=O)Nc1ccc2c(c1)OCO2)Cc1nc2ccccc2c(=O)[nH]1 do in these assays?
S1P4 antag: inactive; Hsp70 act: inactive; S1P4 agonist: inactive; CHOP inh: inactive

Results for COC(=O)C(C)N(C#N)c1nc(NC(C)C)nc(SC)n1 (stereo unspecified) ?
S1P4 antag: inactive; Hsp70 act: inactive; S1P4 agonist: inactive; CHOP inh: inactive

What do the screens show for `O=C(Nc1ccccc1)Nc1nc(-c2ccccc2)cs1`?
S1P4 antag: inactive; S1P4 agonist: inactive; CHOP inh: inactive

Results for Cc1nn(-c2ccccc2)c(C)c1/C=N/NC(=O)c1cc(-c2ccc(Br)s2)[nH]n1 ?
S1P4 antag: inactive; Hsp70 act: inactive; S1P4 agonist: inactive; CHOP inh: 70

How did O=C(c1ccc(Cn2cc(Br)cn2)cc1)N1N=C(C(F)F)CC1(O)C(F)F (stereo unspecified) do in these assays?
S1P4 antag: inactive; Hsp70 act: inactive; S1P4 agonist: inactive; CHOP inh: inactive

Results for CCOC(=O)C1=C(CSc2nccn2C)NC(=O)NC1c1cc(C)ccc1C (stereo unspecified) ?
S1P4 antag: inactive; Hsp70 act: inactive; S1P4 agonist: inactive; CHOP inh: inactive

How did Cc1cccc(OCCCC(=O)Nc2ccc(Br)cc2)c1 do in these assays?
S1P4 antag: inactive; Hsp70 act: inactive; S1P4 agonist: inactive; CHOP inh: 84

Results for Cc1cccc(-c2cc(C(=O)Nc3ccc4c(c3)OCCO4)c3ccccc3n2)c1 ?
S1P4 antag: inactive; Hsp70 act: inactive; S1P4 agonist: inactive; CHOP inh: inactive

How did CC(=O)C1=C(C)NC(SCSc2ccccc2)=C(C#N)C1c1cccnc1 (stereo unspecified) do in these assays?
S1P4 antag: inactive; Hsp70 act: inactive; S1P4 agonist: inactive; CHOP inh: inactive

What do the screens show for `COc1ccc(-n2nnnc2-c2cnc(N3CCCC3)nc2C(F)(F)F)cc1`?
S1P4 antag: inactive; Hsp70 act: inactive; S1P4 agonist: inactive; CHOP inh: inactive

Results for COc1cc(CNC2CCCC2)cc(Cl)c1OCc1ccc(F)cc1 ?
S1P4 antag: inactive; Hsp70 act: inactive; S1P4 agonist: inactive; CHOP inh: inactive

How did CCC(C(=O)Nc1ccccc1OC)n1c(C(=O)OC)cc2ccsc21 (stereo unspecified) do in these assays?
S1P4 antag: inactive; Hsp70 act: inactive; S1P4 agonist: inactive; CHOP inh: 81

Results for COC(=O)c1ccc2c(=O)n(Cc3ccco3)c(SCC(=O)Nc3ccccc3Cl)nc2c1 ?
S1P4 antag: inactive; Hsp70 act: inactive; S1P4 agonist: inactive; CHOP inh: inactive

Results for Cc1cccc(N=C2NN=C(c3c(C)[nH]c4ccccc34)CS2)c1 ?
S1P4 antag: inactive; Hsp70 act: inactive; S1P4 agonist: inactive; CHOP inh: 72.5

How did O=C(Cc1ccccc1)Nc1scc(-c2ccccc2)c1C(=O)N1CCOCC1 do in these assays?
S1P4 antag: inactive; Hsp70 act: inactive; S1P4 agonist: inactive; CHOP inh: inactive

How did Cn1cc(C(c2ccccn2)c2cn(C)c3ccccc23)c2ccccc21 do in these assays?
S1P4 antag: inactive; Hsp70 act: inactive; S1P4 agonist: inactive; CHOP inh: 78
